The results in this text go back to PubChem BioAssay AID449762 (Southern Research Specialized Biocontainment Screening …, 2010).

Molecules are shown by their SMILES. The campaign covered roughly 330,000 compounds. About 1,900 (0.58%) were called active. Roughly 4% stayed inconclusive and do not appear here. No stated cut-off is given here; in the data, inconclusive means inhibition above about 70% without an active follow-up result; inactive means below that. The list is a sample of the results. Potency and affinity values are given separately.

The nature of this experiment: M. tuberculosis growth inhibition, HTS (AID 449762).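 Further: bacterial growth assessed after seven days of incubation.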 The following applies: M. tuberculosis H37Rv growth inhibition, 7H9 media; at 25 µM; active compounds read high.
Turning to `CCCCCCN1Cc2ccccc2C1`, the inhibition is 3.68% (inactive).

As for `O=c1ccsn1Cc1ccccc1`, the inhibition is 2.59% (inactive).

On to `c1ccc(CCNCCCOc2cccc3ccccc23)cc1`, for which the inhibition is 40.1% (inactive).

With `Cc1ccc(OCCCCNC(C)c2ccccc2)c(C)c1` (stereo not drawn), the inhibition is 7.81% (inactive).

`C#CCNC(=O)C1=C[C@H](c2ccc3c(c2)OCO3)C[C@H](OCc2ccc(CO)cc2)O1`: the inhibition is 6.55% (inactive).

For `COc1ccccc1N1CCN(CC(=O)Nc2nc(C)c(C(=O)N(C)C)s2)CC1`, the inhibition is 0.78% (inactive).

With `CN1CCN(c2nc(-c3cc4ccccc4o3)cs2)CC1`, the inhibition was 1.67% (inactive).

Turning to `Nc1nc(-c2cc3ccccc3o2)cs1`, the inhibition is 27.5% (inactive).

As to `COc1ccc2[nH]c(C)c(CCN(Cc3cccs3)C(=S)Nc3ccccc3)c2c1`, the inhibition was -7.77% (inactive).

Consider `CCCCn1cnc2c1c(=O)n(CC(=O)c1cc(C)n(C)c1C)c(=O)n2CC(C)C`, for which the inhibition was 5.57% (inactive).

Consider `Cc1ccc(CN2CCN(Cc3ccc4c(c3)OCCO4)CC2CCO)cc1` (stereo not drawn), for which the inhibition was -5.47% (inactive).

As to `O=C(c1nc2ccccc2[nH]1)c1ccccc1[N+](=O)[O-]`, the inhibition is 13% (inactive).

Take `CCCCNc1nc(-c2ccccc2)nc(-n2ccnc2)n1`: the inhibition was 10% (inactive).

In the case of `CN(c1ccccc1)c1nc(-n2ccnc2)nc(-n2ccnc2)n1`, the inhibition is 5.05% (inactive).

As to `COc1nc(N(c2ccccc2)c2ccccc2)nc(-n2ccnc2)n1`, the inhibition was 34.2% (inactive).

`c1ccc(N(c2ccccc2)c2nc(-n3ccnc3)nc(-n3ccnc3)n2)cc1`: the inhibition was -9.38% (inactive).

Turning to `COC(=O)c1ccc(C2c3c(oc4ccc(F)cc4c3=O)C(=O)N2CCO)cc1` (stereo not drawn), the inhibition was -6.43% (inactive).

In the case of `COc1ccccc1NC(=O)c1ccc2nsnc2c1`, the inhibition is 5.74% (inactive).

On to `CCN1C(=O)C(CC(=O)NCCc2ccccc2)N(NC(=O)c2cccnc2)C1=S` (stereo not drawn), for which the inhibition was 12% (inactive).

For the molecule `Clc1ccccc1N=C1SCCS1`, the inhibition is -6.64% (inactive).

Regarding `CSc1ncccc1C(=O)N(C)CC(=O)Nc1ccc(Cl)c(C(F)(F)F)c1`, the inhibition is -3% (inactive).

As to `COc1ccccc1N1CCN(C(=O)C2CCN(S(=O)(=O)c3ccc(F)cc3)CC2)CC1`, the inhibition is -1.53% (inactive).

For `CC(=O)Nc1cc(C(=O)N2CCc3ccccc3C2)ccc1Sc1ccc(Cl)cc1`, the inhibition was 2.06% (inactive).

`Cc1nc2c(C)cccn2c(=O)c1NC(=O)c1cccs1`: the inhibition was -5.13% (inactive).

Turning to `C=CCNc1oc(-c2ccc(OC)cc2)nc1C#N`, the inhibition was 4.44% (inactive).

As for `C=CCNc1oc(-c2ccc(Cl)cc2)nc1C#N`, the inhibition was 47.3% (inactive).

For the molecule `NS(=O)(=O)c1ccc(NC(=O)CSc2nnc(Cc3cccs3)n2-c2ccccc2)cc1`, the inhibition is 10.1% (inactive).

Regarding `O=C(/C=C/c1ccccc1)N1CCN(c2ccccn2)CC1`, the inhibition was -12.8% (inactive).
